# Screening results (PubChem BioAssay)
# A selection: hits, their analogues and other compounds. The true share with any hit is near 7.7%.
# PD-1 reversal: reversal of PD-1 mediated T-cell inhibition. primary human CD4 T cells, PD-L1 beads, CellTiter-Glo 96 h. activation, % (concentration not given with the values). 29,000 tested, under 10 active; call rule not given here
# NOMO-1 viab: STK33 inhibitor candidate reducing NOMO-1 cell viability; inhibition, % (concentration not given with the values); hit rate 7.5% among 37,000; AID 2330; NOMO-1 AML viability, CellTiter-Glo luminescence, 72 h; in the data active = inhibition above about 80%; inconclusive = no clear call, values can overlap the other calls
# Shh pathway inh: Sonic Hedgehog pathway inhibition; Shh-LIGHT2 Gli-luciferase reporter, 30 h; inhibition, % (concentration not given with the values); hit rate 2.1% among 22,000; AID 2313;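 active = mean inhibition across valid replicates above about 65%, limit read from the data; inconclusive = mean under the limit, yet half or more replicates past it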;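 also: pathway switched on by Shh-conditioned medium diluted 1 in 25 in low serum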
# Hits are given with their value; - = inactive; ? = inconclusive; . = no result shown; ! = a repeat was not active.
SMILES,PD-1 reversal,NOMO-1 viab,Shh pathway inh
COc1ccc(NC(=O)N(C)C[C@@H]2Oc3ccc(NS(=O)(=O)c4ccc(Cl)cc4)cc3CC(=O)N([C@@H](C)CO)C[C@@H]2C)cc1,.,-,-
C[C@H]1CN([C@@H](C)CO)C(=O)c2cc(NC(=O)Cc3cn(C)c4ccccc34)ccc2O[C@H]1CN(C)Cc1ccc(Oc2ccccc2)cc1,-,-,.
Cc1ccc(C(C)C)c(OCc2ccc(N)cc2)c1,-,-,-
Cc1cccc(NC(c2ccccc2)c2ccc3ccc(C)nc3c2O)n1 (configuration not stated),.,102,.
O=C(O)COc1ccc(Cl)cc1C1C2=C(CCCC2=O)NC2=C1C(=O)CCC2,-,-,.
COc1ccc(NC(=O)Nc2ccc3c(c2)C(=O)N([C@@H](C)CO)C[C@@H](C)[C@@H](CN(C)Cc2ccc(-c4ccccc4)cc2)O3)cc1,-,116,-
CC(C)NC(=O)Nc1ccc2c(c1)CC(=O)N([C@H](C)CO)C[C@@H](C)[C@@H](CN(C)CC1CCCCC1)O2,-,-,-
Cc1noc(C)c1CSc1nc2[nH]ncc2c(=O)n1-c1ccccc1,.,108.3,.
O=C(CSC1=NC(=O)C(c2ccccc2)C(=O)N1)NC1CCCCC1 (configuration not stated),-,-,-
C[C@@H]1CN([C@@H](C)CO)C(=O)c2cc(NC(=O)Cc3cn(C)c4ccccc34)ccc2O[C@@H]1CN(C)Cc1ccc(Oc2ccccc2)cc1,.,114,.
CC(=O)c1cccc(NC(=O)Nc2nn(Cc3c(F)cccc3Cl)cc2Br)c1,-,106,.
Cc1cc(C)c(NC(=O)CN(c2cccc(Cl)c2C)S(C)(=O)=O)c(C)c1,-,-,.
COc1ccc(CN(C)C[C@@H]2OCCCC[C@@H](C)Oc3ccc(NS(=O)(=O)c4ccc(Cl)cc4)cc3C(=O)N([C@H](C)CO)C[C@@H]2C)cc1,-,-,-
Cc1ccc(NC(=O)COc2ccccc2)c(NC(=O)c2cccs2)c1,-,-,.
CCN(CC(=O)Nc1cccc(Cl)c1C)S(=O)(=O)c1ccc(OC)cc1,.,-,.
Cc1ccc2ccc(C(Nc3ccccn3)c3ccc(Cl)cc3)c(O)c2n1 (configuration not stated),-,132.1,.
O=C(NCCN1CCOCC1)C1COc2ccccc2O1 (configuration not stated),.,-,.
CC(C)NC(=O)Nc1cccc2c1O[C@H](CN(C)Cc1ccc(Oc3ccccc3)cc1)[C@H](C)CN([C@@H](C)CO)C2=O,-,-,-
CC(=O)OC[C@H]1O[C@@H](Oc2ccccc2COC(=O)C2(O)C=CCCC2=O)[C@H](OC(C)=O)[C@@H](O)[C@@H]1O (some centres not stated),-,-,-
C[C@@H]1CN([C@@H](C)CO)C(=O)c2cccc(NC(=O)Nc3ccccc3)c2O[C@@H]1CN(C)Cc1ccc(Oc2ccccc2)cc1,.,-,-
COc1ccc(/C=C/C(=O)NC(C)(C)C)cc1,-,-,-
COc1cccc(NC(=O)CSc2nnc(-c3ccccc3F)n2-c2ccccc2)c1,-,-,.
CCOc1ccccc1NC(=O)C(C)Oc1ccc(OC)cc1 (configuration not stated),-,105,.
Cc1noc(C)c1S(=O)(=O)Nc1ccc2c(c1)CC(=O)N([C@@H](C)CO)C[C@H](C)[C@@H](CN(C)Cc1ccc(-c3ccccc3)cc1)O2,-,86,-
COc1ccc(S(=O)(=O)N(C)C[C@@H]2Oc3ccc(NC(=O)Nc4ccc(C(F)(F)F)cc4)cc3CC(=O)N([C@H](C)CO)C[C@@H]2C)cc1,-,114.7,-
SMILES,PD-1 reversal,NOMO-1 viab,Shh pathway inh
CCc1cc(C)cc(OCCn2cc(C=C3C(=O)NC(=O)NC3=O)c3ccccc32)c1,-,122,-
Cc1nnc(SCC(=O)Nc2ccccc2C(F)(F)F)n1-c1ccc(Cl)cc1,-,-,.
C=C1C(=O)O[C@@H]2[C@H]3C(C)=CC(=O)C3=C(C)C[C@H](O[C@@H]3O[C@H](CO)[C@@H](O)[C@H](O)[C@H]3O)[C@@H]12,-,-,-
COc1ccccc1-n1nnnc1SCC(=O)Nc1ccc(Br)cc1,.,-,.
Cc1ccc2ccc(C(Nc3ccccn3)c3ccc(Cl)c(Cl)c3)c(O)c2n1 (configuration not stated),-,117.2,.
Cc1nnc(SCC(=O)Nc2cccc(C(F)(F)F)c2)s1,-,-,.
Fc1ccc(C(c2ccc(F)cc2)N2CCN(C/C=C/c3ccccc3)CC2)cc1,-,115.7!,-
C[C@H]1CN([C@@H](C)CO)C(=O)c2cc(NC(=O)Cc3ccccc3)ccc2O[C@@H]1CN(C)Cc1ccc(Oc2ccccc2)cc1,.,93,.
Cc1cc(Cl)ccc1OCC(=O)Nc1cccc(NC(=O)c2ccccc2C)c1,-,-,.
Cc1ccccc1NC(=O)c1ccc(OCC(=O)Nc2ccccc2C(F)(F)F)cc1,-,-,.
N#Cc1cccc(NC(=O)CCCN2C(=O)c3ccccc3C2=O)c1,-,-,.
COc1ccc2c(c1)c(=O)oc1cc(OCC(=O)Nc3cc(C)cc(C)c3)ccc12,.,94,.
COc1ccc(CN2C(=O)c3cccc4cccc(c34)C2=O)cc1S(=O)(=O)N1CCCCC1,.,-,.
Cc1noc(C)c1NC(=O)Nc1ccc2c(c1)CC(=O)N([C@H](C)CO)C[C@@H](C)[C@@H](CN(C)Cc1ccc(Oc3ccccc3)cc1)O2,-,-,-
Cc1ccc(S(=O)(=O)Nc2ccc3c(c2)CC(=O)N([C@H](C)CO)C[C@@H](C)[C@H](CN(C)Cc2ccc(-c4ccccc4)cc2)O3)cc1,-,95,-
C[C@@H]1CCCCO[C@H](CN(C)Cc2ccc(C(F)(F)F)cc2)[C@@H](C)CN([C@H](C)CO)C(=O)c2cc(NC(=O)c3ccncc3)ccc2O1,.,-,.
Cc1c(Cl)cccc1NC(=O)CN(c1cccc(F)c1)S(C)(=O)=O,-,-,.
COC(=O)c1ccccc1NC(=O)c1ccc(NC(=O)C(C)Oc2ccccc2)cc1 (configuration not stated),-,-,.
O=C(CSc1ncnc2sc3c(c12)CCCCC3)NCc1ccco1,-,131.5,.
CN(C)CCCNc1ncnc2c1sc1nc(N3CCOCC3)c3c(c12)CCC3,-,98,.
Cn1c(=O)c2c(ncn2CC(O)COc2ccccc2)n(C)c1=O (configuration not stated),-,-,.
Cc1ccc(NC(=O)c2ccc(OC(C)C(=O)Nc3ccccc3)cc2)cc1 (configuration not stated),.,-,.
CS(=O)(=O)c1sc(C(=O)O)c2c1C=CCC2,-,-,.
N#Cc1ccc(CSc2nc(-c3cccs3)c3c(c2C(=O)O)CCCC3)cc1,-,-,?
Cc1cc(C)c2nc(-c3cccnc3)cc(C(=O)Nc3c(C)nn(Cc4ccccc4C)c3C)c2c1,.,-,.
CCOc1ccc(NC(=O)CSc2nnc(-c3cccs3)n2C)cc1,-,-,.
